Data reported in PubChem BioAssay (Tox21).
Records with an inconclusive call do not appear. Unmarked numbers belong to inactive results. Active and inactive are the calls of the source. The call rests on the fitted dose curve; in most records, active means well fitted inhibition curve with a large enough effect in the signal ratio in the repeat runs (not every such curve was filed as active); inconclusive means weak or mixed curves; inactive means flat fitted curve, though single readings scatter; the % refers to the signal ratio.
On the % scale 0 is the no-effect control and ±100 the full control effect; potency means the concentration at half of the fitted maximal effect.

Each compound was assayed against Progesterone receptor (Homo sapiens) (UniProt P06401) (assay: qHTS assay to identify small molecule antagonists of the progesterone receptor (PR) signaling pathway (AID 1346795)). Details: PR-UAS-bla HEK293T, beta-lactamase FRET ratio, 16 h; series mostly up to 92.4 µM; activity change, negative = inhibition: at the top concentration.
Sequence of Progesterone receptor (Homo sapiens) (P06401 whole entry, looked up): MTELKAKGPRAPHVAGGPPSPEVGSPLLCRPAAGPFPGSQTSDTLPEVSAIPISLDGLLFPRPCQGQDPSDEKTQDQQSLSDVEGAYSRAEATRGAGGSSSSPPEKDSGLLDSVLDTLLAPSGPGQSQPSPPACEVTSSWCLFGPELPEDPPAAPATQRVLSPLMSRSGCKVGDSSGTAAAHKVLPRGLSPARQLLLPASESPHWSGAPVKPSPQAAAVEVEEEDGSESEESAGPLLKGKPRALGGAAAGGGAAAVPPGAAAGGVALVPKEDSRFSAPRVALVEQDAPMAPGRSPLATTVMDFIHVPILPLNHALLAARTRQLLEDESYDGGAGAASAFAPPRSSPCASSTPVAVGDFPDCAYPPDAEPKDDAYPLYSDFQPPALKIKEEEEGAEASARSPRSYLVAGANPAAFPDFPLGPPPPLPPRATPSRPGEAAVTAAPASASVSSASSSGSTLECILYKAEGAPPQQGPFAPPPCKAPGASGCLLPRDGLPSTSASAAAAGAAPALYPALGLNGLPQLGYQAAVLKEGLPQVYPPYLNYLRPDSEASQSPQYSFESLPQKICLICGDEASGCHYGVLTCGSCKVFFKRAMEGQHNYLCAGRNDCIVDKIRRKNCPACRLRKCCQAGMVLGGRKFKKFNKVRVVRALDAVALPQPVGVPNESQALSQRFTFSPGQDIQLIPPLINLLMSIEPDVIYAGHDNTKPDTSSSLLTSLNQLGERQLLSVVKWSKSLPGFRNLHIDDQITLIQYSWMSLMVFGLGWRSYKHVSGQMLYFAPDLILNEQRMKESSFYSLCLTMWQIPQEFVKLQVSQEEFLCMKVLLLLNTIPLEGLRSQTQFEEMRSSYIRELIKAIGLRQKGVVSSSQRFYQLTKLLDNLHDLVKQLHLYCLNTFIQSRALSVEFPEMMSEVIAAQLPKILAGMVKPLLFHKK
Description: National Center for Advancing Translational Sciences [NCATS]
NIH Chemical Genomics Center [NCGC]
U.S. Environmental Protection Agency [EPA]
National Institutes of Environmental Health Sciences [NIEHS]
National Toxicology Program [NTP]
U.S. Food and Drug Administration [FDA]
Progesterone receptor (PR), a nuclear hormone receptor, plays an important role in development, metabolic homeostasis and reproduction. […] Endocrine disrupting chemicals (EDCs) and their interactions with steroid hormone receptors like PR causes disruption of normal endocrine function. To identify the compounds that inhibit PR signaling, a PR-UAS-bla GripTite cell line i.e. PR-UAS-bla HEK293T (Invitrogen, Carlsbad, CA, USA) containing a beta-lactamase reporter gene under the control of an Upstream Activator Sequence (UAS) was used to screen Tox21 10K compound library.
Tox21 Assay Protocol Summary:
PR-UAS-bla HEK293T cells were dispensed at 3,000 cells/4 uL of assay medium containing 2% charcoal stripped FBS per well into black wall/clear-bottom 1536-well plates using a Multidrop Combi (ThermoFisher Scientific, Waltham, MA) dispenser. After the assay plates were incubated at a 37C and 5% CO2 for 6 hr, 23 nL of compounds dissolved in DMSO, positive controls or DMSO only was transferred to the assay plate by a Pintool station (Kalypsys, San Diego, CA), followed by addition of 1 uL (1nM as final concentration) of Promegestone (R5020) in assay medium using a BioRAPTR FRD (Flying Reagent Dispenser, Aurora Discovery, San Diego, CA). The plates were incubated at 37C and 5% CO2 for 16 hr. Then 1 uL of LiveBLAzer B/G FRET substrate was added using a FRD. After the plates were incubated at room temperature for 2 hours, fluorescence intensity was measured by an Envision plate reader (PerkinElmer, Shelton, CT).
In the case of `Nc1ccc2cc(S(=O)(=O)O)ccc2c1`, the “activity change, negative = inhibition” value was 4.65%. Work on `C=C(C)C(=O)OCCCCCCCCCCCCCCCCCC` yielded an activity change, negative = inhibition of -2.15% [at 18.9 µM]. For `Nc1[nH]c(=O)ncc1F`, the “activity change, negative = inhibition” value was 5.99% [at 42.5 µM]. With `O=C(O)Cc1cc(I)c(Oc2cc(I)c(O)c(I)c2)c(I)c1` the Potency was 18.9 µM (active). With `C1C2OC2C2C1C1CC2C2OC12` (stereo not given) the “activity change, negative = inhibition” value was -9.26%. For `C=CCOc1nc(OCC=C)nc(OCC=C)n1`, the “activity change, negative = inhibition” value was -13.6%. For `CC12CCC(CC1=O)C2(C)C` (stereo not given), the “activity change, negative = inhibition” value was 5.47%. In the case of `CN1[C@@H]2CC[C@H]1CC(NC(=O)n1c(=O)[nH]c3ccccc31)C2` (stereo not given in full), the “activity change, negative = inhibition” value was -6.88% [at 42.5 µM]. With `NC(=O)Nc1nc2ccccc2[nH]1` the “activity change, negative = inhibition” value was 8.56%. `NCCNC(=O)c1ccc(Cl)cn1` was tested, and the “activity change, negative = inhibition” value was 6.15% [at 42.5 µM]. With `OCC(CO)(CO)COCC(CO)(CO)CO` the “activity change, negative = inhibition” value was 14%. For `CCC(=O)c1cccc(Cl)c1`, the “activity change, negative = inhibition” value was 7.09%. `CC/C=C\C#N` was tested, and the “activity change, negative = inhibition” value was -0.0244%. `CCCCOCC(C)OCC(C)O` (stereo not given) was tested, and the “activity change, negative = inhibition” value was 11.9%. `CC(C)(O)Cc1ccccc1` was tested, and the “activity change, negative = inhibition” value was 3.26%. `CC(C)(C)OC(=O)N1C[C@@H](F)C[C@H]1C(=O)O` was tested, and the “activity change, negative = inhibition” value was 1.54%. `CC(C)(C)C(=O)/C=C/c1ccc(Cl)cc1` was tested, and the “activity change, negative = inhibition” value was -20.1%. `O=C(O)/C=C/c1ccc(Cn2ccnc2)cc1` was tested, and the “activity change, negative = inhibition” value was 7.68% [at 42.5 µM]. For `O=C1CC2(CCCC2)CC(=O)N1`, the “activity change, negative = inhibition” value was 6.97% [at 42.5 µM]. For `CSc1nc(NC2CC2)nc(NC(C)(C)C)n1`, the Potency was 61.1 µM (active). With `NC(=O)c1ncn([C@@H]2O[C@H](CO)[C@@H](O)[C@H]2O)c1N` the “activity change, negative = inhibition” value was 8.55% [at 42.5 µM]. With `Oc1ccc2c(c1)OC[C@@H](N1CCC(O)(c3ccc(F)cc3)CC1)[C@H]2O` the Potency was 10.6 µM (active). With `CCN1CCCC(OC(=O)C(c2ccccc2)c2ccccc2)C1` (stereo not given) the “activity change, negative = inhibition” value was -8.86% [at 42.5 µM]. In the case of `Nc1nc2c(ncn2CCC(CO)CO)c(=O)[nH]1`, the “activity change, negative = inhibition” value was 0.0373% [at 42.5 µM]. For `CCN(CC)S(=O)(=O)c1ccc(C(=O)O)cc1`, the “activity change, negative = inhibition” value was 9.5% [at 42.5 µM]. With `NC(CS)C(=O)O` (stereo not given) the “activity change, negative = inhibition” value was 4.62% [at 42.5 µM]. In the case of `c1ccc2cnncc2c1`, the “activity change, negative = inhibition” value was 0.101%. In the case of `C[N+](C)(C)CC[N+]1(C)Cc2c(Cl)c(Cl)c(Cl)c(Cl)c2C1`, the “activity change, negative = inhibition” value was 6.88% [at 42.5 µM]. For `CCC(C)OC(=O)N1CCCCC1CCO` (stereo not given), the “activity change, negative = inhibition” value was -0.182%. `C=C[Si](OC)(OC)OC` was tested, and the “activity change, negative = inhibition” value was -2.03%. For `OC/C=C/c1ccccc1`, the “activity change, negative = inhibition” value was 9.67%. For `CC(C)N1C(=O)c2ccccc2C1=O`, the “activity change, negative = inhibition” value was -0.244%. `CSc1ccc(C=O)cc1` was tested, and the “activity change, negative = inhibition” value was 5.67%. `CCCCCCC(=O)OCC` was tested, and the “activity change, negative = inhibition” value was 8.99%. For `CCCOc1ccccc1-c1nc2n[nH]nc2c(=O)[nH]1`, the “activity change, negative = inhibition” value was 3.89% [at 42.5 µM]. In the case of `NC(=O)c1ncn([C@@H]2O[C@H](CO)[C@@H](O)[C@H]2O)c1O`, the “activity change, negative = inhibition” value was 14.8% [at 42.5 µM]. In the case of `C[C@H]1O[C@@H](n2cc(F)c(=O)[nH]c2=O)[C@H](O)[C@@H]1O`, the “activity change, negative = inhibition” value was 6.59% [at 42.5 µM]. `CCCOCC(C)OCC(C)O` (stereo not given) was tested, and the “activity change, negative = inhibition” value was -0.438%. `C=CCOCC(O)CS(=O)(=O)O` (stereo not given) was tested, and the “activity change, negative = inhibition” value was 7.31%. For `Cc1c(F)cc2c(=O)c(C(=O)O)cn3c2c1CCC3C` (stereo not given), the “activity change, negative = inhibition” value was 9.05% [at 42.5 µM].
